The record followed here is publication PMC9911399, “Two distinct binding modes provide the RNA-binding protein RbFox with extraordinary sequence specificity”.

Changes are numbered by the printed parent chain; changes in the protein carry UniProt numbers. Whole data set: some 16,000 sequences, median “ka relative to ugcaugu” near 0.0091, cut for the highest 2% near 0.032. The full list was thinned out, with the highest values kept by preference.

Sequences and labels used below:
B1: UAACCGC (DNA:RNA)
RNA: GGGAGACCGGAAUUCAGAUUGUCCUAACCGCUUAAAUCCCGUCGUAGCCACCA
DNA 1: CAATCTGAATTCCGGTCTCCC
DNA 2: TGGTGGCTACGACGGGATT
B2: CAACUUU (DNA:RNA)
RNA: B1 RNA with U25C, C29U, G30U, C31U
DNA 1: CAATCTGAATTCCGGTCTCCC
DNA 2: TGGTGGCTACGACGGGATT
B3: UUGCAAU (DNA:RNA)
RNA: B1 RNA with A26U, A27G, C29A, G30A, C31U
DNA 1: CAATCTGAATTCCGGTCTCCC
DNA 2: TGGTGGCTACGACGGGATT
B4: CACCGUG (DNA:RNA)
RNA: B1 RNA with U25C, A27C, C29G, G30U, C31G
DNA 1: CAATCTGAATTCCGGTCTCCC
DNA 2: TGGTGGCTACGACGGGATT
B5: AGUCCAG (DNA:RNA)
RNA: B1 RNA with U25A, A26G, A27U, G30A, C31G
DNA 1: CAATCTGAATTCCGGTCTCCC
DNA 2: TGGTGGCTACGACGGGATT
B6: AGGCAGA (DNA:RNA)
RNA: B1 RNA with U25A, A26G, A27G, C29A, C31A
DNA 1: CAATCTGAATTCCGGTCTCCC
DNA 2: TGGTGGCTACGACGGGATT
B7: AGAGAAG (DNA:RNA)
RNA: B1 RNA with U25A, A26G, C28G, C29A, G30A, C31G
DNA 1: CAATCTGAATTCCGGTCTCCC
DNA 2: TGGTGGCTACGACGGGATT
B8: GGGGAGU (DNA:RNA)
RNA: B1 RNA with U25G, A26G, A27G, C28G, C29A, C31U
DNA 1: CAATCTGAATTCCGGTCTCCC
DNA 2: TGGTGGCTACGACGGGATT
B9: GUCCGGG (DNA:RNA)
RNA: B1 RNA with U25G, A26U, A27C, C29G, C31G
DNA 1: CAATCTGAATTCCGGTCTCCC
DNA 2: TGGTGGCTACGACGGGATT
B10: GGGUUUG (DNA:RNA)
RNA: GGGAGACCGGAAUUCAGAUUGUCCGGGUUUGUUAAAUCCCGUCGUAGCCACCA
DNA 1: CAATCTGAATTCCGGTCTCCC
DNA 2: TGGTGGCTACGACGGGATT
B11: GGGUUUU (DNA:RNA)
RNA: B10 RNA with G31U
DNA 1: CAATCTGAATTCCGGTCTCCC
DNA 2: TGGTGGCTACGACGGGATT
B12: CGGGUUU (DNA:RNA)
RNA: B10 RNA with G25C, U28G, G31U
DNA 1: CAATCTGAATTCCGGTCTCCC
DNA 2: TGGTGGCTACGACGGGATT
B13: ACCGGGU (DNA:RNA)
RNA: B1 RNA with U25A, A26C, A27C, C28G, C29G, C31U
DNA 1: CAATCTGAATTCCGGTCTCCC
DNA 2: TGGTGGCTACGACGGGATT
B14: GUUUGGG (DNA:RNA)
RNA: B10 RNA with G26U, G27U, U29G, U30G
DNA 1: CAATCTGAATTCCGGTCTCCC
DNA 2: TGGTGGCTACGACGGGATT
B15: GUCGGGU (DNA:RNA)
RNA: B10 RNA with G26U, G27C, U28G, U29G, U30G, G31U
DNA 1: CAATCTGAATTCCGGTCTCCC
DNA 2: TGGTGGCTACGACGGGATT
B16: GGGUUGU (DNA:RNA)
RNA: B10 RNA with U30G, G31U
DNA 1: CAATCTGAATTCCGGTCTCCC
DNA 2: TGGTGGCTACGACGGGATT
B17: CCGGGUU (DNA:RNA)
RNA: B10 RNA with G25C, G26C, U28G, U29G, G31U
DNA 1: CAATCTGAATTCCGGTCTCCC
DNA 2: TGGTGGCTACGACGGGATT
B18: GGGAGUU (DNA:RNA)
RNA: B10 RNA with U28A, U29G, G31U
DNA 1: CAATCTGAATTCCGGTCTCCC
DNA 2: TGGTGGCTACGACGGGATT
B19: GGAGUUU (DNA:RNA)
RNA: B10 RNA with G27A, U28G, G31U
DNA 1: CAATCTGAATTCCGGTCTCCC
DNA 2: TGGTGGCTACGACGGGATT

The test addresses T1, RBFOX1 RRM (Homo sapiens, UniProt Q9NWB1 109-208).
T1 sequence: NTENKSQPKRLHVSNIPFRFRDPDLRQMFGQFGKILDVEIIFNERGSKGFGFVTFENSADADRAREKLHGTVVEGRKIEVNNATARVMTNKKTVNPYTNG
Kind of test: EMSA; HiTS-Eq, 1 nM pool, 10 min; buffer printed only for the single-RNA assays: 10 mM Tris pH 7.5, 150 mM NaCl, 3.4 mM EDTA, 0.001% NP-40, 30 C. The note with it: tags: His6 N-terminal (pET28a); label: 5' 32P. In outline:
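Purified RbFox RRM (wild type or mutant) was equilibrated for 10 min in 50 µL with 1 nM of a 5′-radiolabelled pool of RNA with 7 randomized nucleotides, its flanks annealed to DNA oligonucleotides, across increasing protein concentrations. Free RNA was separated by 8% native PAGE, excised, reverse-transcribed, PCR-barcoded and sequenced on an Illumina HiSeq 2500. Relative association constants came from read-count changes of each variant against the control reaction, normalised to the cognate motif.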
On to B1, for which the binding signal was 0.0039 KA relative to UGCAUGU.

With B2, the binding signal is 0.000994 KA relative to UGCAUGU.

For the molecule B3, the binding signal is 0.0162 KA relative to UGCAUGU.

For the molecule B4, the binding signal is 0.0057 KA relative to UGCAUGU.

Consider B5, for which the binding signal is 0.00711 KA relative to UGCAUGU.

Regarding B6, the binding signal is 0.00971 KA relative to UGCAUGU.

As to B7, the binding signal was 0.00984 KA relative to UGCAUGU.

Consider B8, for which the binding signal is 0.0316 KA relative to UGCAUGU.

B9: the binding signal was 0.00708 KA relative to UGCAUGU.

B10: the binding signal was 0.0349 KA relative to UGCAUGU.

In the case of B11, the binding signal was 0.0323 KA relative to UGCAUGU.

Take B12: the binding signal is 0.0393 KA relative to UGCAUGU.

For the molecule B13, the binding signal is 0.013 KA relative to UGCAUGU.

Turning to B14, the binding signal was 0.0128 KA relative to UGCAUGU.

B15: the binding signal was 0.0137 KA relative to UGCAUGU.

B16: the binding signal is 0.0284 KA relative to UGCAUGU.

Consider B17, for which the binding signal is 0.0196 KA relative to UGCAUGU.

As to B18, the binding signal was 0.0324 KA relative to UGCAUGU.

As to B19, the binding signal is 0.0247 KA relative to UGCAUGU.
